The text below walks through data of PubChem BioAssay (Tox21).

Test [1] can be described thus: qHTS assay to identify small molecule agonists of the hypoxia (HIF-1) signaling pathway (AID 1224846; active = well fitted activation curve with a large enough effect in the signal ratio in the repeat runs, not every such curve was filed as active; the % refers to the signal ratio). A digest of the protocol:
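A low-serum medium (0.5% dialyzed FBS) holding 2,000 HRE-bla ME-180 cells per well is preincubated for 5 hrs, dosed with compounds by pintool, and kept a further 17 hrs at 37C, 5% CO2 before CCF4-AM FRET detection of beta-lactamase.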

The nature of test [2]: qHTS assay to identify small molecule agonists of H2AX - cell viability counter screen (AID 1224847; calls by dose curve; note: top concentration of the series differs between compounds; nearly all actives have a fitted effect of over 30% in size). Summed up:
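Wild-type CHO-K1 cells (10% FBS medium) were plated overnight at 37C, exposed to compounds at 15 concentrations for 3 hr at 37C (0.76% DMSO final), and viability was read as CellTiter-Glo luminescence after 30 min at room temperature.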
(In qHTS, concentration-response curves come from the screen itself.)

Test [3] can be described thus: qHTS RealTime-Glo MT Cell Viability Assay in HepG2 cells - 24 hour (AID 1224867). Note: nearly all actives have a fitted effect of over 50% in size. A digest of the protocol:
(§1)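 HepG2 suspension premixed with RealTime-Glo reagents is plated at 600 cells per well and left 5 h at 37 C/5% CO2. Compounds in DMSO then go in, and bioluminescence reflecting viable cell number is recorded over 40 h.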

The nature of test [4]: A CellTox Green Cytotoxicity Assay to monitor cytotoxicity in HEK293 cells - 0 hour (AID 1224869). Note: nearly all actives have a fitted effect of over 50% in size. A digest of the protocol:
(§2)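 Fluorescence intensity, read at 0, 8, 16, 24, 32 and 40 h of compound treatment, reflected dye binding to DNA of dead HEK293 cells; compounds (23 nL, DMSO) were added 5 h after plating cells with reagent.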

Test [5] is described as follows: qHTS RealTime-Glo MT Cell Viability Assay in HepG2 cells - 40 hour (AID 1224870). Note: nearly all actives have a fitted effect of over 50% in size. A digest of the protocol: (§3)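 Real-time viability: cells seeded at 600 per well together with NanoLuc and cell-permeant prosubstrate, compounds added after 5 h incubation. Luminescence tracked at 0, 8, 16, 24, 32 and 40 h of exposure.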
Test [6] in a line: A CellTox Green Cytotoxicity Assay to monitor cytotoxicity in HEK293 cells - 40 hour (AID 1224871). Note: nearly all actives have a fitted effect of over 45% in size. Summed up: as §2
Test [7] can be described thus: qHTS RealTime-Glo MT Cell Viability Assay in HepG2 cells - 8 hour (AID 1224873). Note: nearly all actives have a fitted effect of over 55% in size. A digest of the protocol:
as §3

Test [8] can be described thus: A CellTox Green Cytotoxicity Assay to monitor cytotoxicity in HEK293 cells - 24 hour (AID 1224875). Note: nearly all actives have a fitted effect of over 45% in size. A digest of the protocol:
as §2

The nature of test [9]: A CellTox Green Cytotoxicity Assay to monitor cytotoxicity in HepG2 cells - 16 hour (AID 1224876). Note: nearly all actives have a fitted effect of over 45% in size. Summed up:
(§4)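 Using 1536-well format, dye-containing HepG2 suspension was seeded, allowed 5 h at 37 C/5% CO2, dosed by pintool with compounds, positive and negative controls, and imaged for fluorescence across 40 h.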

A short description of test [10]: qHTS RealTime-Glo MT Cell Viability Assay in HepG2 cells - 32 hour (AID 1224877). Note: nearly all actives have a fitted effect of over 55% in size. A digest of the protocol:
as §1

The nature of test [11]: A CellTox Green Cytotoxicity Assay to monitor cytotoxicity in HepG2 cells - 24 hour (AID 1224878). Note: nearly all actives have a fitted effect of over 45% in size. A digest of the protocol:
as §4

The nature of test [12]: A CellTox Green Cytotoxicity Assay to monitor cytotoxicity in HepG2 cells - 40 hour (AID 1224879). Note: nearly all actives have a fitted effect of over 40% in size. Note: potency is the fitted concentration of half-maximal effect. A digest of the protocol:
as §4

Test [13] in a line: qHTS assay to identify small molecule agonists of the hypoxia (HIF-1) signaling pathway - cell viability counter screen (AID 1224844; calls by dose curve; note: nearly all actives have a fitted effect of over 50% in size; note: potency is the fitted concentration of half-maximal effect). Summed up:
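Cells (HRE-bla ME-180, 2,000 per well) sat 5 hrs at 37C, got compound for 17 hrs, were read for CCF4-AM FRET, and were finally lysed with CellTiter-Glo for a 30 min room-temperature luminescence read.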

Test [14] in a line: qHTS RealTime-Glo MT Cell Viability Assay in HEK293 cells - 16 hour (AID 1224872). A digest of the protocol:
(§5)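 Reads taken at 0, 8, 16, 24, 32 and 40 h from the same wells. HEK293 cells (600/well) carried RealTime-Glo reagents from seeding, with compound added after a 5 h settle at 37 C.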

Test [15] in a line: qHTS RealTime-Glo MT Cell Viability Assay in HEK293 cells - 40 hour (AID 1224874). Note: nearly all actives have a fitted effect of over 50% in size. The note with it: RealTime-Glo luminescence; max response: stronger effect = lower value. A digest of the protocol:
(§6)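 Viable HEK293 cells reduce a cell-permeant prosubstrate; the product diffuses out and is consumed by NanoLuc in the medium to give light. Compounds went in after a 5 h incubation and plates were read over the treatment course.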

The nature of test [16]: qHTS RealTime-Glo MT Cell Viability Assay in HEK293 cells - 0 hour (AID 1224880). Summed up:
as §6

Test [17] in a line: qHTS assay to identify small molecule antagonists of the estrogen related receptor (ERR) signaling pathway from Tox21 library (AID 1224848). Note: nearly all actives have a fitted effect of over 50% in size. Note: potency is the fitted concentration of half-maximal effect. A digest of the protocol: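 Antagonist-mode screen of the Tox21 10K library in an NTP-provided ERR reporter cell line; 18 h compound exposure at 37 C, luminescence measured with ONE-Glo.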
Test [18] can be described thus: qHTS assay to identify small molecule agonists of the estrogen related receptor (ERR) signaling pathway from Tox21 library (AID 1224849; calls by dose curve; note: nearly all actives have a fitted effect of over 15% in size). The note with it: ERR reporter cell line, ONE-Glo luciferase, 18 h; at 92.4 µM (top of the series) unless noted. A digest of the protocol: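 Screening used an NTP-provided ERR luciferase cell line. Compounds in DMSO were added 6 h after seeding and left 18 h at 37 C before a 30 min ONE-Glo step and luminescence reading.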

Test [19] is described as follows: qHTS RealTime-Glo MT Cell Viability Assay in HEK293 cells - 32 hour (AID 1224868). Summed up:
as §5

Test [20] is described as follows: qHTS assay to identify small molecule agonists of H2AX (AID 1224845; active = well fitted activation curve with a large enough effect in the signal ratio in the repeat runs, not every such curve was filed as active; the % refers to the signal ratio). A digest of the protocol:
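Phospho-H2AX Ser139 measured by HTRF (ex 320 nm; em 665 and 620 nm) after 24 hr antibody incubation. Compounds, 15 concentrations, 0.76% DMSO, were applied to CHO-K1 cells for 3hr at 37C before lysis.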

Structures are written as SMILES. Values joined by “and” are separate entries in the source; they are usually repeats but may differ in a detail not shown here. Equal entries are not always repeated. Values without a mark were called inactive. Results filed as inconclusive are left out. Active and inactive are the calls of the source. Unless noted, calls come from the whole dose curve; as a rule, active = well fitted curve in the direction sought with a large enough effect in the repeat runs; inconclusive = weak or mixed curves; inactive = no such curve, though single readings can be large; an effect the other way counts as inactive or inconclusive.
% is set by controls: 0 for no effect and ±100 for the full control effect.

With `CC1(C)CCC(C)(C)c2cc(NC(=O)c3ccc(C(=O)O)cc3)ccc21`, the compound was called inactive in test [1]. The Potency result in [2], in test [3], in test [4], in test [5], in test [6] and in test [7] was “inactive” each time. Moreover, the Potency entry in test [8], in test [9], in test [10], in [11] and in [12] was “inactive” each time.

As to `C=CC(C)(CCC=C(C)C)OC(=O)c1ccccc1` (stereo not drawn), the Potency entry in test [13], in test [3], in [4], in test [5], in [14] and in test [7] was “inactive” throughout. In addition, the Potency result in test [9], in [10], in [11], in test [12] and in test [16] was “inactive” in each case. Further, the compound was called inactive in [1]. Further, the max response in test [15] was -13.6%.

For the compound `Cn1sccc1=O`, the Potency result in [2], in test [3], in test [4], in test [5], in test [6] and in [14] was “inactive” each time. For the same compound, the Potency entry in [7], in test [8], in test [9], in test [10] and in test [11] was “inactive” in each case. In addition, in test [17], the Potency was 48.6 µM (active). For the same compound, the activity change, positive = activation in [18] is -14.6% and -29.4%.

`CC(C)NCC(O)COc1ccc(CC(N)=O)cc1` (stereo not drawn): the Potency entry in [13], in test [3], in test [19], in test [4], in [5] and in [6] was “inactive” throughout. In addition, the Potency entry in test [14], in test [7], in test [8], in test [9], in test [10] and in test [11] was “inactive” in each case. Moreover, in test [12], the Potency entry is “inactive”. Also, the max response in [15] is -1.4%.

Consider `CN1CCC(=C2c3ccccc3C=Cc3ccccc32)CC1`, for which the Potency entry in test [20], in test [2], in [17], in test [4], in test [5] and in test [14] was “inactive” each time. Besides, the Potency entry in test [7], in test [8], in [10] and in [16] was “inactive” in each case. For the same compound, the activity change, positive = activation in [18] was 5.98% [at 42.5 µM]. In addition, in test [12], the Potency was 26.8 µM (active).

As to `C=Cc1c(C)c2cc3[nH]c(cc4nc(cc5nc(cc1[nH]2)C(C)=C5CCC(=O)O)C(CCC(=O)O)=C4C)c(C)c3C=C`, the Potency in [13] is 19 µM (active). The Potency entry in test [2], in test [3], in test [19], in test [4], in test [5] and in test [6] was “inactive” in each case. Also, the Potency result in [14], in test [7], in [8], in test [9], in test [10] and in test [11] was “inactive” throughout. Also, the Potency result in test [12] and in test [16] was “inactive” each time. Moreover, in test [18], the activity change, positive = activation is -18% [at 42.5 µM]. Also, the max response in test [15] is -11.2%.

On to `Cc1ccc(C(C)c2ccc(C)c(C)c2)cc1C`, for which the Potency entry in [13], in test [3], in [19], in test [4], in [5] and in test [6] was “inactive” throughout. Moreover, the Potency entry in test [14], in [7], in test [8], in test [9], in test [10] and in test [11] was “inactive” in each case. In addition, the Potency result in [12] and in test [16] was “inactive” each time. Moreover, in test [1], the call was inactive. Further, in [15], the max response was -0.95%.

`O=C(O)Cc1sc(-c2ccccc2)nc1-c1ccc(Cl)cc1`: the result in test [1] was inactive. For the same compound, the Potency entry in test [2], in test [3], in [19], in [4], in [5] and in test [6] was “inactive” throughout. In addition, the Potency entry in [14], in test [7], in test [8], in test [9], in test [10] and in test [11] was “inactive” each time. Further, the Potency result in [12] is “inactive”. In test [18], the activity change, positive = activation was -15.3% [at 42.5 µM]. In addition, the max response in test [15] is 0.938%.
